From PubChem BioAssay AID1159580 (chemical genetic matrix, 2015)
About 2,000 (36%) of roughly 5,500 compounds were called active. About 18% were inconclusive and are not listed. No stated cut-off is given here; in the data, active means normalized growth mostly below about 0.91 (no sharp cut-off); inconclusive means no clear call, values can overlap the other calls; inactive means mostly above about 0.92. The list shows a part of the results.

Experiment: chemical genetic growth profiling, strain panel (AID 1159580);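 further: tested at 20 µM; growth read once vehicle control cultures reached saturation at 30 °C; 1 = growth at the plate median or of vehicle wells; lower values mean less growth of the strain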
Conditions: S. cerevisiae deletion strains, growth OD

Measured: normalized growth

O=C(CSc1ccc(C(F)(F)F)cn1)N1CCc2c([nH]c3ccccc23)C1C(F)(F)F (stereo not drawn)
inactive: locus YAL013W, strain DEP1, hits give low values 1 | locus YBR229C, strain ROT2, hits give low values 0.995 | locus YCL061C, strain MRC1, hits give low values 1.01 | locus YDL101C, strain DUN1, hits give low values 1 | locus YDR150W, strain NUM1, hits give low values 1.02 | locus YEL061C, strain CIN8, hits give low values 0.959 | locus YGR078C, strain PAC10, hits give low values 0.984 | locus YHR030C, strain SLT2, hits give low values 1.01 | locus YHR087W, strain rtc3, hits give low values 0.974 | locus YJL187C, strain SWE1, hits give low values 1.02 | locus YJR043C, strain POL32, hits give low values 1.01 | locus YJR075W, strain HOC1, hits give low values 0.965 | locus YLR039C, strain RIC1, hits give low values 0.999 | locus YLR058C, strain SHM2 (second series), hits give low values 1.01 | locus YLR085C, strain ARP6, hits give low values 1 | locus YLR262C, strain YPT6, hits give low values 0.982 | locus YML094W, strain GIM5, hits give low values 0.997 | locus YMR219W, strain ESC1, hits give low values 1.01 | locus YMR263W, strain SAP30, hits give low values 1.01 | locus YMR307W, strain GAS1, hits give low values 0.935 | locus YNL153C, strain GIM3, hits give low values 0.998 | locus YNL298W, strain CLA4 (second series), hits give low values 1.01 | locus YNL322C, strain KRE1, hits give low values 0.991 | locus YNR030W, strain Alg12, hits give low values 0.916 | locus YOL006C, strain TOP1, hits give low values 1.08 | locus YPL055C, strain LGE1, hits give low values 0.954 | locus YPL241C, strain CIN2, hits give low values 0.936 | locus YPR135W, strain CTF4, hits give low values 0.907
